# Assay outcomes: PubChem, National Center for Advancing Translational Sciences (NCATS)
# BLM inh: blocks DNA unwinding by human BLM helicase | P54132 | AID 2528 | Potency, µM (titrated, usually from 56.1 µM), without a hit: top-dose activity change, negative = inhibition, actives largely listed as inhibitors | 350,000 compounds, 0.2% hits | recombinant BLM DNA unwinding, fluorescence dequenching;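 further: plate controls were vehicle for no effect and no enzyme for full effect; nearly all actives have a fitted effect of over 35% in size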
# L3MBTL1 inh: inhibitors of human L3MBTL1. AlphaScreen L3MBTL1–H3K9me1 peptide binding. Potency, µM (top dose mostly 57.1 µM), without a hit: at the top dose activity, negative = inhibition, usual class: inhibitors. 230,000 compounds, 0.66% hits; further: nearly all actives have a fitted effect of over 60% in size
# Target sequence (Q9Y468 whole entry, looked up): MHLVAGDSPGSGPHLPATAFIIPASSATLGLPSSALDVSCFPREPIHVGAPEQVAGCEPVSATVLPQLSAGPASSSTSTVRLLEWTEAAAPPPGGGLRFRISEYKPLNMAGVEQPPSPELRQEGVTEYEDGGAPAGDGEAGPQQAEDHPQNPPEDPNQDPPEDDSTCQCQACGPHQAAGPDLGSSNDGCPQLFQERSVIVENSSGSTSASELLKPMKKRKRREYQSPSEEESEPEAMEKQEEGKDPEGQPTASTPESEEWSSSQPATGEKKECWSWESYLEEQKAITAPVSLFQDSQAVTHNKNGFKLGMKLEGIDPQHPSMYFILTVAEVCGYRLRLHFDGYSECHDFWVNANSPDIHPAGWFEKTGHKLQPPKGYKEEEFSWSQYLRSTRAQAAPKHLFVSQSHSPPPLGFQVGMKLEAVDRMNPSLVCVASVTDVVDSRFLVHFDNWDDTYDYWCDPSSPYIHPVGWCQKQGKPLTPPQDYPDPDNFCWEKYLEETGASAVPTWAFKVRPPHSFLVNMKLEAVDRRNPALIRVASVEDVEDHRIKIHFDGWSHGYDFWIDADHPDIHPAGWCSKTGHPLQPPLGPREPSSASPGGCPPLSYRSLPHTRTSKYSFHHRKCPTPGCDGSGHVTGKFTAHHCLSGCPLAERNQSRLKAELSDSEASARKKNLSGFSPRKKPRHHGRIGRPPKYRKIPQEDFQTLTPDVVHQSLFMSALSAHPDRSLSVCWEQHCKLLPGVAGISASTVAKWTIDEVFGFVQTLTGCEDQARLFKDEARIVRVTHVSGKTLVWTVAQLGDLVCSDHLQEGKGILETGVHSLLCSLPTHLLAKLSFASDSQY
#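 L3MBTL1 50 nM + b-AHA-H3(1-15)K9me1 75 nM, 30 min RT; compound added, 30 min RT; streptavidin donor/Ni-chelate acceptor beads 10 ug/mL each final, 30 min RT dark; AlphaScreen read.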
# RECQ1 inh-1: blocks DNA unwinding by human RECQ1 | P46063 | RECQ1 DNA unwinding, red fluorescence kinetic read | Potency, µM (series often up to 57.3 µM), without a hit: at the highest dose activity, negative = inhibition, usual class: inhibitors | 240,000 compounds, 0.54% hits;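 further: plate controls were vehicle for no effect and no enzyme for full effect; nearly all actives have a fitted effect of over 30% in size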
#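 RECQ1T1 50 nM; forked duplex (20 bp + 30-nt ss tails) 200 nM, ATP 2 mM final; pH 8.0, 2 mM MgCl2, 2.5 ug/ml poly(dI-dC); 15 min compound preincubation; discontinuous kinetic read over 2 h at RT.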
# APEX1 inh: APE1 (human) endonuclease inhibition | P27695 | recombinant APE1, TAMRA/BHQ-2 abasic DNA cleavage fluorescence | Potency, µM (series often up to 65.8 µM), without a hit: at the top dose activity change, negative = inhibition, most hits filed as inhibitors | AID 2517 | 350,000 compounds, 0.35% hits;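 further: plate controls were vehicle for no effect and reference inhibitor for full effect; nearly all actives have a fitted effect of over 55% in size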
#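 Substrate: short duplex with […] THF abasic site, 5'-TAMRA and 3'-BHQ-2, 50 nM final. APE1 at 0.75 nM, preincubated 15 min RT with compound. Fluorescence increase from first to third read measured activity.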
# JMJD2E inh: JMJD2E (human) inhibition; B2RXH2; JMJD2E catalytic domain, FDH-coupled NADH fluorescence (FDH is formaldehyde dehydrogenase); Potency, µM (highest dose often 57.1 µM), without a hit: at the highest dose activity change, negative = inhibition, actives largely listed as inhibitors; 230,000 compounds, 1.6% hits; AID 2147; active means well fitted inhibition curve with a large enough effect, not every such curve was filed as active; inconclusive means small, poorly fitted or top-dose-only effect, or another doubt; inactive means no such curve, though single readings can be large or run the other way;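 further: 0% = wells with enzyme and -100% = buffer wells without enzyme; nearly all actives have a fitted effect of over 50% in size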
# KAT2A inh: blocks human GCN5L2 histone acetyltransferase; Q92830; GCN5L2 HAT assay, ThioGlo1 CoA-SH fluorescence; Potency, µM (highest dose often 58.9 µM), inactives show at the highest dose activity change, negative = inhibition, most hits filed as inhibitors; 390,000 compounds, 0.21% hits
#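 Free CoA generated was detected with ThioGlo1 (50uM) fluorescence at Ex340nm/Em540nm, read immediately and after 20 min at room temperature. Enzyme, 20 nM in HEPES pH 7.5 buffer, saw compounds 15 min before adding 75uM H3(1-25) peptide and 70uM acetyl-CoA.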
# RECQ1 inh conf: confirmation of human RECQ1 helicase inhibitors; shares compounds with RECQ1 inh-1; RECQ1 helicase DNA unwinding, fluorescence; Potency, µM (series often up to 229 µM), for the others: top-dose activity change, negative = inhibition, most hits filed as inhibitors; 610 compounds, 28% hits; AID 2708; further: nearly all actives have a fitted effect of over 45% in size
# ADP FP counter: displaces ADP in a fluorescence polarization counter-screen for RECQ1 hits; AID 2711; 530 compounds, 27% hits; ADP fluorescence polarization displacement counterscreen; Potency, µM (titrated, usually from 228 µM), for the others: at the highest dose activity change, negative = inhibition, actives largely listed as inhibitors; shares compounds with RECQ1 inh-1; further: nearly all actives have a fitted effect of over 45% in size
# RECQ1 inh-2: RECQ1 helicase inhibition confirmed, round 2; Potency, µM (highest dose often 119 µM), for the others: at the highest dose activity, negative = inhibition, usual class: inhibitors; recombinant RECQ1 DNA unwinding, red fluorescence; shares compounds with RECQ1 inh-1; 1,100 compounds, 15% hits; AID 504841; further: nearly all actives have a fitted effect of over 50% in size
# Numbers without * were called inactive; i = inactive; ? = inconclusive; / = not tested or not shown; ! = not active in a repeat; [ ] = another dose, or the depositor's remark. Shown is part of a subset that was picked to be rich in hits. Unless noted, the call rests on the fitted dose curve; in most records, active means well fitted curve in the direction sought with a large enough effect; inconclusive means small, poorly fitted or top-dose-only effect, or another doubt; inactive means no such curve, though single readings can be large; an effect the other way counts as inactive or inconclusive. Unless noted, on the % scale 0 is the no-effect control and ±100 the full control effect; potency means the concentration at half of the fitted maximal effect.
SMILES,BLM inh,L3MBTL1 inh,RECQ1 inh-1,APEX1 inh,JMJD2E inh,KAT2A inh,RECQ1 inh-2,others
COC(=O)c1sccc1NC(=O)COc1ccc(F)cc1Cl,-0.4%,4.1%,i,-0.7%,-11.5%,-6.5%,/,
OCC1OC(O)C(O)C(O)C1O (centres undefined),-12.0%,/,-1.4%,/,/,?,/,
Cn1c(NCCc2ccccc2)cc(=O)n(C)c1=O,0.0%,10.6%,i,14.8%,5.2%,-3.8%,/,
CC(O)c1c(-c2ccccc2)nn(C)c1Cl (centres undefined),-0.6%,-7.2%,39.8µM*,21.6%,0.7%,-13.7%,-8.5%,
COc1ccc(-n2c(SCC(=O)Nc3nc(C)cs3)nnc2-c2ccoc2C)cc1,2.0%,-1.9%,-18.1%,-1.1%,-10.2%,-4.7%,/,RECQ1 inh conf=-6.3%;ADP FP counter=9.1%
Cc1cc(C)c(C)c(S(=O)(=O)N2CCN(C(=O)c3cc(S(=O)(=O)N4CCOCC4)ccc3F)CC2)c1C,/,-3.7%,/,-11.4%,/,-5.7%,/,
CC1(C)CCC2=C(O1)c1ccccc1C(=O)C2=O,/,/,17.8µM*!,-7.1%,3.55µM*!,-15.4%,/,RECQ1 inh conf=?;ADP FP counter=53.3%
O=C(C1CC1)N1CCN=C1SCc1cccc(F)c1,3.1%,4.9%,?,5.5%,-3.1%,1.5%,?,
COc1ccc(-n2c(SCC(=O)Nc3nccs3)nnc2-c2ccoc2C)cc1,-6.1%,/,-14.5%,-1.7%,-2.4%,0.4%,/,RECQ1 inh conf=6.6%;ADP FP counter=-12.0%
Brc1ccc(-c2csc(N3CCCCC3)n2)cc1,/,17.6%,/,11.6%,/,-1.9%,/,
O=S(=O)(O)c1ccc2c(N=Nc3ccc(S(=O)(=O)O)c4ccccc34)c(O)c(S(=O)(=O)O)cc2c1,-2.3%,/,/,/,/,-8.8%,/,
Cc1ccccc1S(=O)(=O)Cc1ccc(C(=O)NC2CCCCC2)o1,-1.4%,/,/,22.7%,/,-1.0%,/,
COc1ccc2c(c1)Cc1sc(NC(=O)c3cccs3)nc1-2,-19.9%,-21.2%[11.4 µM],?,-12.7%,11.2µM*,-4.4%,16.9%,
COc1ccc2nc3c(cc2c1)Cn1c-3nc2ccccc2c1=O,-10.0%,/,20.4%,16.0%,/,/,/,
Nc1ccc(N2CCCCCC2)cc1,-12.4%,17.8µM*,14.1µM*,?,?,-6.3%,/,RECQ1 inh conf=-3.4%[114 µM]
COc1ccc(NC(=O)CSc2nc3ccsc3c(=O)n2CCCCCC(=O)O)cc1,2.7%,/,-1.2%,-1.2%,-1.2%,-6.4%,/,RECQ1 inh conf=?;ADP FP counter=12.9%
O=C(NCc1ccco1)c1ccc(S(=O)(=O)N2CCOCC2)cc1,-26.6%,35.5µM*,?,31.6µM*,-8.3%,-28.4%,-20.3%,
CCOc1ccc(NC(=S)Nc2cccc3cnccc23)cc1,-2.1%,-5.5%,-0.8%,23.7%,?,-11.7%,/,
COc1ccc(C(=O)OCC(=O)c2cc(OC)ccc2OC)c(OC)c1,-1.8%,-0.7%,i,9.2%,-12.2%,-8.6%,/,
Cc1ccc(S(=O)(=O)Nc2ccc(N3CCCCC3)cc2)cc1,-7.3%,-21.0%,?,4.8%,-3.9%,-11.2%,-8.3%,
CC(=O)c1cc2c(cc1N(C(=O)Cn1nnc3ccccc31)C(C(=O)NCCC(C)C)c1cccnc1)OCO2 (centres undefined),-2.4%,1.9%,-0.2%,-4.5%,-16.8%,4.2%,/,RECQ1 inh conf=-2.6%;ADP FP counter=4.7%
COc1ccc(/C=C2/CCCC(C(=O)C(F)(F)F)=C2O)cc1OC,-9.9%,4.4%,-1.6%,2.0%,?,-18.3%,/,
CC(C)CC1=C/C(=C/c2ccc(-c3ccccc3)o2)C(=O)O1,-25.0%,?,25.1µM*,?,?,?,/,RECQ1 inh conf=?
Cc1c(CCOC(=O)c2ccc(N3CCOCC3)c([N+](=O)[O-])c2)sc[n+]1CC#N,-0.9%,/,?,11.8%,3.4%,-3.5%,?,
CCCCOC(=O)CSC1=C(C#N)C(c2ccccc2OC)C(C#N)C(=O)N1 (centres undefined),-5.0%,-5.3%,14.1µM*,-4.5%,-1.4%,-23.6%,?,
SMILES,BLM inh,L3MBTL1 inh,RECQ1 inh-1,APEX1 inh,JMJD2E inh,KAT2A inh,RECQ1 inh-2,others
Cc1ccc(NC(=O)/C(=C\c2ccc([N+](=O)[O-])cc2)NC(=O)c2ccccc2)cc1,-3.8%,1.8%,11.9%,13.6%,-0.9%,-6.1%,/,
CCOC(=O)C1=C(CC)OC(N)=C(C#N)C1c1cccs1 (centres undefined),-3.2%,/,-7.8%,2.5%,?,-5.8%,/,
O=S(=O)(c1ccc2nc(-c3ccco3)c(-c3ccco3)nc2c1)N1CCOCC1,14.1µM*,-88.4%,31.6µM*,?,?,?,14.9%,
c1ccc(N2N=C(c3cccs3)CC2c2ccco2)cc1 (centres undefined),-8.5%,165.9%,?,-5.7%,?,?,/,
CC(=O)Nc1ccc(S(=O)(=O)/N=C2\SCCN2S(=O)(=O)c2ccc(NC(C)=O)cc2)cc1,4.1%,-67.2%,?,?,-16.5%,-13.9%,-11.3%,
Cc1ccc2nc(-c3ccccc3)cn2c1,3.6%,-4.4%,-3.6%,0.5%,?,-6.9%,/,
COc1cc2cccc(OC)c(=O)c2c(O)c1OC,1.3%,-1.3%,i,-2.0%,-3.2%,-1.8%,/,
CCOc1ccccc1NC(=O)c1c(NCc2cccs2)sc2c1CCCCC2,-1.6%,/,/,/,/,-4.9%,/,
CCOc1ccc(C(=O)NCc2ccccn2)cc1,2.0%,-0.1%,-1.3%,2.3%,4.2%,4.2%,/,
COc1ccc(-c2nc3cnc(N4CCOCC4)nc3n(-c3ccc(OC)cc3)c2=O)cc1,-16.3%,/,?,14.1µM*,/,?,-3.5%,
COc1ccccc1NC(=O)C12CC3CC(C1)CC(c1ccc(C)cc1)(C3)C2,-5.3%,12.3%,31.6µM*,-2.0%,-4.6%,-9.6%,-13.7%,
COCc1cc(=O)n2[nH]c(-c3ccsc3-n3c(C)ccc3C)cc2n1,?,/,?,25.1µM*,?,-9.1%,-24.0%,
